# From PubChem BioAssay
# HTR5A ag: activates human HTR5A in OPRM1-OPRD1 agonist counter-screen | P47898 | HTR5A agonist assay, luminescence, cell-based | activation, % at 9.3 µM | 340,000 tested, 0.61% active | AID 504692; in the data active means activation mostly above about 9.5%, no sharp cut-off; inactive means mostly below about 7.6%;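 further: 0% = cells with vehicle only and 100% = reference agonist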
# Target sequence (P47898 whole entry, looked up): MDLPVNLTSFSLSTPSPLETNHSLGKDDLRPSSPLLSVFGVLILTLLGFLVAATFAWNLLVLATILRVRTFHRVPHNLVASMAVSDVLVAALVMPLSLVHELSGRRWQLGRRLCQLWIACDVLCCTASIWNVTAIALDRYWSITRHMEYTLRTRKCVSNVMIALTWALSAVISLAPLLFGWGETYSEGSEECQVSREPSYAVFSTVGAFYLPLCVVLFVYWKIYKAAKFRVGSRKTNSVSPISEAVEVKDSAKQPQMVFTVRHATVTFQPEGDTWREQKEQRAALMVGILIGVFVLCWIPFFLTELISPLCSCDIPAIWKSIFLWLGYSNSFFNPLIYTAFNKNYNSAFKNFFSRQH
# OPRM1-OPRD1 inv: mu-delta opioid heterodimer inverse agonism; cell-based MOR-DOR heterodimer luminescence; inhibition, % at 9.3 µM; P35372+P41143; 340,000 tested, 0.21% active; AID 504357; in the data active means inhibition above about 22%, passing the limit was not always enough;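 further: 0% = cells with DMSO and 100% = wells without cells with DMSO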
# HTR5A inv ag: inverse agonist of human HTR5A in OPRM1-OPRD1 counter-screen; P47898; HTR5A cell line, luminescence, inverse agonism; inhibition, % at 9.3 µM; 340,000 tested, 0.083% active; AID 504634; in the data active means inhibition mostly above about 23%, no sharp cut-off; inactive means mostly below about 18%;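 further: 0% = cells with DMSO and 100% = no-cell wells with DMSO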
# MOR-DOR ag-1: agonists of human mu-delta opioid receptor heterodimerization. cells, OPRM1-OPRD1 heterodimerization, luminescence. activation, % at 9.3 µM. P35372+P41143. 340,000 tested, 0.3% active;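 further: 0% = vehicle-treated cells and 100% = reference agonist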
# MOR-DOR inv conf: OPRM1-OPRD1 heterodimer inverse agonism, confirmation; shares compounds with OPRM1-OPRD1 inv; AID 504900; 580 tested, 20% active; inhibition, % at 9.3 µM; cells expressing OPRM1/OPRD1 heterodimer, luminescence; in the data active means inhibition above about 32%;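 further: 0% = cells with DMSO and 100% = wells lacking cells with DMSO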
# HTR5A inv ctr2: inverse agonist of human HTR5A in OPRM1-OPRD1 counter-screen; HTR5A-expressing cells, luminescence, inverse agonism; AID 504914; inhibition, % at 9.3 µM; 580 tested, under 10 active; shares compounds with OPRM1-OPRD1 inv; call rule not given here;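 further: 0% = cells with DMSO and 100% = no-cell wells with DMSO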
# MOR-DOR ag-2: promotes OPRM1-OPRD1 heterodimerization in HTR5A counter-screen | AID 504913 | activation, % at 9.3 µM | shares compounds with HTR5A ag | 800 tested, 13% active | U2OS counter-screen cells, complementation luminescence, 3 h
# HTR5A ag confirm: HTR5A (human) agonism, confirmation. shares compounds with HTR5A ag. HTR5A agonist cell assay, luminescence. activation, % at 9.3 µM. 800 tested, 17% active; in the data active means activation above about 17%;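 further: 0% = cells with vehicle only and 100% = full reference agonist response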
# Active calls of the source: *; i = inactive; / = not tested or not shown. Compounds with a hit are over-represented: about 1.1% of the library has one in this group of screens. Unless noted, no stated cut-off is given here; in the data, active means activation above about 18%; inactive means the rest.
SMILES,HTR5A ag,OPRM1-OPRD1 inv,HTR5A inv ag,MOR-DOR ag-1,MOR-DOR inv conf,HTR5A inv ctr2,others
CC1CCN(C(=O)CN2C(=O)C(=O)c3ccccc32)CC1,0,29*,1,-5,13,5,
COc1cccc(CN2CCN(C(=O)c3ccco3)CC2)c1,-2,13,7,-3,/,/,
Cc1ccc(NNC(=O)c2ccno2)cc1C,6,61*,-3,-12,-189,-27,
CCOc1ccc2c(c1)/C(=N/N1C(=O)c3ccccc3C1=O)C(=O)N2,-7,42*,19,-7,-7,7,
FC(F)(F)c1nc2ccccc2n2c(-c3ccc(Cl)cc3)nnc12,-4,31*,9,-7,14,4,
CCOC(=O)C1(CCOc2ccccc2)CCN(Cc2ccccc2O)CC1,-3,-4,12,1,/,/,
COc1cc(/C=C/C(=O)c2ccc(C)c([N+](=O)[O-])c2)cc(OC)c1O,-6,20*,19,-4,-9,17,
CNC(=S)NNC(=O)c1sc2cc(C(F)(F)F)cnc2c1-c1ccccn1,-7,31*,18,-6,4,4,
COc1ccc(-c2cccc3c2NC(=O)C3=O)cc1OC,-3,64*,8,-11,42*,16,
ON(CCc1ccncc1)Cc1ccccc1,-1,44*,4,-8,4,-22,
O=S1(=O)N=C(N=Nc2c(O)[nH]c3ccccc23)c2ccccc21,-2,25*,17,-4,-4,5,
CC(=O)c1ccc(NC(=O)CCC(=O)OCC(=O)c2cccc([N+](=O)[O-])c2)cc1,-5,61*,10,-7,51*,14,
Cc1ccc(N/N=C/c2ccncc2)cc1,-1,31,2,-6,/,/,
CC(=O)NC(=S)Nc1ccccc1C(=O)Nc1ccccc1,-2,27*,-24,-5,7,-2,
Cc1ccc(N(C(=O)c2csnn2)C(C(=O)NC2CCCCC2)c2cccnc2)cc1 (configuration not stated),-7,8,-19,-2,/,/,
O=C(OCc1nnc(-c2ccc(Cl)cc2)o1)c1ccc(O)cc1,4,10,-10,-2,/,/,
COc1ccc(C(=O)CN(CCC(=O)O)S(=O)(=O)c2ccc([N+](=O)[O-])cc2)cc1,9,4,11,-1,/,/,
CC1CCCN(c2ccc(/C=C(\C#N)c3nn(-c4ccccc4)c(N)c3C#N)cc2[N+](=O)[O-])C1 (configuration not stated),-2,29*,-1,-5,-256,-29,
CCN(CC)C(=O)c1[nH]cnc1C(=O)N[C@H](C)c1ccccc1,4,13,-17,-2,/,/,
Cn1nnc(NC(=S)NC(=O)c2cccc3ccccc23)n1,-1,41*,5,-8,9,3,
O=C1C(c2c(O)[nH]c3ccccc23)=Nc2ccccc21,-5,13,-7,-2,/,/,
Cc1ccc(NC(=O)NC(=O)COc2ccccc2C(N)=O)c(C)c1,4,4,4,-1,/,/,
O=C(c1ccco1)N1CCC(c2nc3c(nnn3Cc3c(Cl)cccc3Cl)c(=O)[nH]2)CC1,1,-3,-30,0,/,/,
CC(C)(C)S(=O)(=O)N1Cc2ccc(CO)cc2[C@@H]1CCO,2,9,-9,-2,/,/,
Cc1ccccc1OCCCN1C(=O)C(=O)c2cccc(C)c21,3,50*,-8,-10,i,-2,
SMILES,HTR5A ag,OPRM1-OPRD1 inv,HTR5A inv ag,MOR-DOR ag-1,MOR-DOR inv conf,HTR5A inv ctr2,others
O=C1C(=O)N(Cc2cccc([N+](=O)[O-])c2)c2ccccc21,1,52*,17,-10,17,13,
N#CC(C#N)=C1C=CC=CN1/C(=C\c1ccccc1Cl)C(=O)c1ccccc1,2,35*,23,-7,18,16,
COc1cccc(CNC(=O)CCS(=O)(=O)c2cccc3nsnc23)c1,-7,7,17,-1,/,/,
Cc1cc(/C=C2\SC(=O)N(C)C2=O)c(C)n1-c1ccc(O)cc1,1,-46,10,9,/,/,
Cc1ccc(-c2nn(-c3cccc(F)c3)cc2CN(Cc2nccn2C)C(C)C)o1,-4,1,11,0,/,/,
CN(c1ccccc1C(=O)Nc1ccc(S(=O)(=O)N2CCOCC2)cc1)S(=O)(=O)c1ccccc1,3,33*,5,-6,-3,-15,
COC(=O)c1ccccc1S(=O)(=O)N1CCC(C(=O)NCc2ccco2)CC1,2,4,3,-1,/,/,
COC(=O)c1ccc(NC2(C#N)C(=O)Nc3ccccc32)cc1 (configuration not stated),-4,83*,12,-14,64*,16,
Cc1ccc(-c2cccc(NC(=O)C3C(C(=O)O)[C@@H]4C=C[C@H]3C4)c2)o1 (some centres not stated),-2,7,6,-1,/,/,
Cc1cc(C)n2nc(SC(C)C(=O)N3CCOCC3)nc2n1 (configuration not stated),1,37*,7,-6,-16,3,
O=S(=O)(Nc1cccc2ncccc12)c1cccs1,-10,47*,21,-10,-196,-13,
CC1NC(=S)N(Cc2ccccc2)C1=O (configuration not stated),4,33*,-1,-6,-81,-34,
Cc1ccc(C(=O)COC(=O)CCC(=O)Nc2ccccc2Cl)cc1[N+](=O)[O-],-2,45*,6,-9,-9,-25,
CCOC(=O)c1ccc(CC(=O)c2oc3cc(O)ccc3c2C)o1,-1,34*,-9,-6,28,-2,
CC(C)c1ccc(NC2(C#N)C(=O)Nc3ccccc32)cc1 (configuration not stated),-3,59*,3,-10,-13,-19,
Cc1ccc2oc(/N=C(\N)NC(=O)C3CC3)nc2c1,6,-8,-15,2,/,/,
Cc1ccc(-c2n[nH]c(=S)n2C)cc1Cl,-7,33*,19*,-6,2,12,
COCCN1CCN(C(=O)c2cc(COc3ccc(Cl)cc3OC)on2)CC1,0,-1,-9,0,/,/,
N#CC(C#N)=NNc1ccc([N+](=O)[O-])cc1,15*,31*,-15,-6,9,-11,MOR-DOR ag-2=-1;HTR5A ag confirm=3
CC1CCN(CC(=O)N2c3ccccc3CC2C)CC1 (configuration not stated),0,-1,-21,0,/,/,
CCCCCN(C(=O)CCC(=O)OCCOc1ccccc1Cl)c1c(N)n(CCCC)c(=O)[nH]c1=O,4,6,-11,-1,/,/,
CCOC(=O)c1c(N)sc(N)c1C(=O)OCC,8,51*,12,-10,i,-4,
